Measurements taken from PubChem BioAssay.
Active and inactive are the calls of the source.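 The calls were made as follows, unless noted: active = fluorescence slope after compound addition differing from the mean of all screened samples at 99.7% confidence, in either direction; inactive = the rest.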

Legend:
[1] = inhibitors of TNFa-induced NFkB p65 translocation, primary screen, imaging, HUVEC, MLSMR starter and 10KST1 sets (AID 438;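 active = inhibition above 20% together with a positive visual image hit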;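 also: compound added about 3h40 before a 20 min TNFalpha stimulation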;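 as to inhibition: signal is the nuclear over cytoplasmic p65 intensity ratio per well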); conditions: HUVEC TNFa-induced p65 nuclear translocation; cell count: measured here: nuclei count (cytotoxicity indicator), at 2.08 µM; inhibition: at 2 µM, stronger effect = higher value, 0% TNFa-plus-vehicle, 100% no-TNFa wells
[2] = reduction of polyQ htt aggregates in cells – imaging, exon1htt(103Q)mCFP cells, high-content imaging, primary screen (AID 483;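 active = visual image review flags a hit and inhibition of aggregation exceeds 20%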;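 also: compound exposure lasted 3 days before fixation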;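 as to nuclei count: percent of the per-plate median nuclei count of sample wells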); conditions: exon1htt(103Q)mCFP cell line, aggregate imaging, at 2 µM; inhibition of aggregation: stronger effect = higher value; nuclei count: measured here: cell count, toxicity
[3] = endothelial E-selectin expression blockers – imaging, HUVEC, immunofluorescence, MLSMR starter and 10KST1 sets, primary screen (AID 487;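 active = visually confirmed hit in the image check and inhibition above 20%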;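 as to inhibition: signal is fraction of cell area covered by stained E-selectin grains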;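 as to nuclei count: 100% = median nuclei count of all wells on the same plate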); conditions: HUVEC TNFalpha-induced E-selectin immunofluorescence imaging, at 2 µM; inhibition: stronger effect = higher value; nuclei count: measured here: cell number, toxicity
[4] = target: Voltage-gated potassium channel subunit beta-2 (Rattus norvegicus) (UniProt P62483); assay: inhibitors of rat Kvbeta2 reductase activity – biochemical, NADPH fluorescence, primary screen (AID 622;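 active = fluorescence slope higher than the sample average by over 3 SD, cut at about -0.22 in these data, passing the limit was not always enough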;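 also: slope of raw intensity against log time taken from 70 to 1610 s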); conditions: recombinant KvBeta, 4-cyanobenzaldehyde reduction, at 10 µM, stronger effect = higher value
Sequence of Voltage-gated potassium channel subunit beta-2 (Rattus norvegicus) (P62483 whole entry, looked up): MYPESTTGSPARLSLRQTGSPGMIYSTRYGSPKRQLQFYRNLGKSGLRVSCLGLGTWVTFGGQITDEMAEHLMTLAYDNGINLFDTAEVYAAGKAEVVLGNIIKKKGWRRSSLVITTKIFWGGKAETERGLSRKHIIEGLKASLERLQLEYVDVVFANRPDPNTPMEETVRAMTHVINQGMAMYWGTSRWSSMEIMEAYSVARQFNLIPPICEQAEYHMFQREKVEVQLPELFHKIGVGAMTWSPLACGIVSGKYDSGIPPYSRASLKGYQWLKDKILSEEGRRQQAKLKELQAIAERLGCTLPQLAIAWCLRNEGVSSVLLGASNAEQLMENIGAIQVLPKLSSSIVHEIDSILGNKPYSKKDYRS

[5] = target: Voltage-gated potassium channel subunit beta-2 (Rattus norvegicus) (UniProt P62483); assay: enhancers of rat Kvbeta2 NADPH turnover – biochemical, NADPH fluorescence, primary screen (AID 623;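 active = NADPH fluorescence slope more negative than the mean of all samples by about 3 SD, 99.7% confidence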;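 also: fluorescence intensity change per second fitted from 20 to 320 s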); conditions: Recombinant KvBeta, NADPH fluorescence decrease slope, 10 min; at 10 µM; stronger effect = lower value
[6] = target: Alpha-2C adrenergic receptor (Homo sapiens) (UniProt P18825); assay: compounds altering alpha2C-coupled GIRK flux – cell-based, HEK293 alpha2C/GIRK1/2, thallium flux, primary screen (AID 624); conditions: thallium flux BTC fluorescence, at 10 µM, actives lie on both sides;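 also: slope of fluorescence ratio to pre-addition baseline per second over 15 to 24 s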
Sequence of Alpha-2C adrenergic receptor (Homo sapiens) (P18825 whole entry, looked up): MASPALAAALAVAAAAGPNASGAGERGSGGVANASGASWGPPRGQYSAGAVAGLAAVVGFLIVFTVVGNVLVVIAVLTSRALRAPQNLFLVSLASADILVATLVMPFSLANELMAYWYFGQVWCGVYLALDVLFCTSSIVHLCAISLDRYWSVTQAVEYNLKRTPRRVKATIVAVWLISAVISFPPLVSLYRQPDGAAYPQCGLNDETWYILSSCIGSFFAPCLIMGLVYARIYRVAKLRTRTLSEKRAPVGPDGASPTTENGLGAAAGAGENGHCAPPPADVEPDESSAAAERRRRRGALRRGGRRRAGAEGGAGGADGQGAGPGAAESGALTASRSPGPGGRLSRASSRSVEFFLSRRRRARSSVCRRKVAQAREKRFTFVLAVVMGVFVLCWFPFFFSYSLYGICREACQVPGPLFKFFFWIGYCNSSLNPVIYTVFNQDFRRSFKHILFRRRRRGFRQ

[7] = blockers of RIG-like receptor reporter activation – cell-based, Sendai virus stimulus, luciferase, 10K MLSCN set, TLR/RLR signaling modifier project, primary screen (AID 602276;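 active = inhibition at or above 50% at 10 µM; inactive = inhibition below 50%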;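 also: firefly luciferase from ISG56 promoter only with Renilla not read in this screen; 0% = Sendai virus plus DMSO and 100% = medium plus DMSO without virus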); conditions: HEK293 RL24 IRF3 luciferase reporter, at 10 µM, stronger effect = higher value
[8] = TLR3 IRF3 reporter activation blockers – cell-based, poly I:C stimulus, luciferase, 10K MLSCN set, primary screen (AID 602277;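 active = inhibition of the reporter signal at or above 50%; inactive = inhibition below 50%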); conditions: HEK293-TLR3 RL24 IRF3 luciferase reporter, at 10 µM, stronger effect = higher value

Row | Structure (SMILES) | cell count [1] | inhibition [1] | inhibition of aggregation [2] | nuclei count [2] | inhibition [3] | nuclei count [3] | fluorescence slope [4] | NADPH fluorescence slope [5] | slope [6] | inhibition [7] | inhibition [8]
1 | O=C(C1CCC(CNS(=O)(=O)c2cccc3cccnc23)CC1)N1CCCC1 (stereo not drawn) | 711 | 5.5% (inactive) | -15.3% (inactive) | 67.8% | -43.8% (inactive) | 112% | -0.549 (inactive) | -1.6e-05 (inactive) | 0.00608 (inactive) | -0.546% (inactive) | 14.6% (inactive)
2 | CN(C)S(=O)(=O)c1ccc(C(=O)N2CCCC2c2nc3ccccc3s2)cc1 (stereo not drawn) | 475 | -9.4% (inactive) | 4% (inactive) | 97.5% | -82.5% (inactive) | 102% | -0.524 (inactive) | 1.6e-05 (inactive) | 0.0053 (inactive) | -17.9% (inactive) | -7.19% (inactive)
3 | COc1ccc(N(C)C(=O)CCS(=O)(=O)c2cccc3nonc23)cc1 | 704 | -12.2% (inactive) | 0.8% (inactive) | 108% | -32.3% (inactive) | 118% | -0.488 (inactive) | 1.2e-05 (inactive) | 0.00576 (inactive) | -4.78% (inactive) | -38.6% (inactive)
4 | CCOC(=O)Nc1ccc2c(CN3C(=O)NC4(CCCC4)C3=O)cc(=O)oc2c1 | 744 | 3.5% (inactive) | -24.7% (inactive) | 99.9% | -149% (inactive) | 153% | -0.229 (inactive) | -2.4e-05 (inactive) | 0.00554 (inactive) | 0.299% (inactive) | -13.9% (inactive)
5 | Cc1ccc(N(C(=O)C2CCC(=O)N2)C2(C(=O)NC3CCCCC3)CCCCC2)cc1 (stereo not drawn) | 690 | 11.9% (inactive) | 22.8% (inactive) | 85.5% | -16.1% (inactive) | 84.9% | -0.558 (inactive) | 3.4e-05 (inactive) | 0.00517 (inactive) | -4.63% (inactive) | 5.62% (inactive)
6 | COc1ccc(CCNC(=O)CSc2nnc(CNc3ccc(Cl)cc3)o2)cc1OC | 241 | -3.2% (inactive) | 33.1% (active) | 72.1% | 10.2% (inactive) | 63.5% | -0.594 (inactive) | -1.9e-05 (inactive) | 0.0062 (inactive) | 11.9% (inactive) | 19.4% (inactive)
7 | CC(CN1CCCCC1)OC(=O)c1ccc2c(c1)OCO2 (stereo not drawn) | 639 | 4.9% (inactive) | 27.4% (inactive) | 70.8% | -45.9% (inactive) | 103% | -0.586 (inactive) | -3.4e-05 (inactive) | 0.00425 (inactive) | 6.1% (inactive) | -0.512% (inactive)
8 | O=C(CN(CC1CCCO1)C(=O)CCC(=O)Nc1ccccn1)NCC1CCCO1 (stereo not drawn) | 634 | -1.6% (inactive) | -13.7% (inactive) | 122% | -8.5% (inactive) | 122% | -0.421 (inactive) | -3e-05 (inactive) | 0.00568 (inactive) | 13.4% (inactive) | 15.3% (inactive)
9 | Cn1c(SCc2ccccc2)nnc1C1CCCNC1 (stereo not drawn) | 784 | -2.3% (inactive) | 0.6% (inactive) | 100% | 10.3% (inactive) | 125% | -0.327 (inactive) | 1.3e-05 (inactive) | 0.00512 (inactive) | 10.3% (inactive) | 15.2% (inactive)
10 | NS(=O)(=O)c1ccc(NC(=O)N[C@@H](Cc2ccccc2)C(=O)O)cc1 | 292 | -0.8% (inactive) | 5.2% (inactive) | 104% | 16.6% (inactive) | 99.7% | -0.485 (inactive) | -4.3e-05 (inactive) | 0.00476 (inactive) | 10.6% (inactive) | 16.6% (inactive)
11 | Cc1cc(C)c2nc(C(F)(F)F)nc(NCCCN3CCCC3=O)c2c1 | 277 | 5% (inactive) | 21.4% (inactive) | 80.7% | -230% (inactive) | 97.5% | -0.484 (inactive) | -2.3e-05 (inactive) | 0.00428 (inactive) | 16.5% (inactive) | 18.3% (inactive)
12 | CCOc1ccc(S(=O)(=O)n2c(C)nc3ccccc32)cc1 | 781 | -5.8% (inactive) | -0.6% (inactive) | 101% | -99.9% (inactive) | 115% | -0.627 (inactive) | 9.2e-06 (inactive) | 0.00517 (inactive) | 49.1% (inactive) | 5.17% (inactive)
13 | CN1CCN(c2nc3c(c(=O)[nH]c(=O)n3C)n2CCSc2nc3ccccc3s2)CC1 | 503 | -0.3% (inactive) | 25.5% (inactive) | 106% | 30.5% (inactive) | 100% | -0.578 (inactive) | -3e-05 (inactive) | 0.00601 (inactive) | 12.4% (inactive) | 33.3% (inactive)
14 | CS(=O)(=O)NCc1ccc(C(=O)NCc2ccccc2)cc1 | 640 | 3.3% (inactive) | 0% (inactive) | 104% | -19.7% (inactive) | 109% | -0.415 (inactive) | -3.9e-05 (inactive) | 0.003 (inactive) | -0.454% (inactive) | 5.61% (inactive)
15 | CN(C)c1ccc(C=Nc2ccc(N(C)C)cc2)cc1 | 345 | 3.4% (inactive) | -8.7% (inactive) | 106% | 14.2% (inactive) | 118% | -0.512 (inactive) | -3.7e-05 (inactive) | 0.00615 (inactive) | -5.99% (inactive) | -19% (inactive)
16 | CCOC(=O)c1ccc(-n2c(C)nc3c(cnn3-c3ccccc3C)c2=O)cc1 | 654 | 6.9% (inactive) | -46.9% (inactive) | 102% | 11.9% (inactive) | 108% | -0.543 (inactive) | -6.1e-06 (inactive) | 0.00553 (inactive) | -2.92% (inactive) | 3.65% (inactive)
17 | O=C(c1ccc(=O)[nH]c1)N(Cc1ccco1)C1(C(=O)NC2CCCC2)CCCCC1 | 296 | -7.1% (inactive) | 42.7% (active) | 85.1% | -73.8% (inactive) | 104% | -0.529 (inactive) | -8.3e-05 (inactive) | 0.00538 (inactive) | -75.5% (inactive) | 96.9% (active)
18 | O=C(c1ccccc1)N1CCN(CC2CC=CCC2)CC1 (stereo not drawn) | 391 | -9.9% (inactive) | 21.1% (inactive) | 91% | -93.3% (inactive) | 69.8% | -0.304 (inactive) | 2.3e-05 (inactive) | 0.00325 (inactive) | 6.11% (inactive) | 19.5% (inactive)
19 | CCOC(=O)c1c(NC(=O)OC)sc2c1CCC2 | 496 | -0.5% (inactive) | 9.3% (inactive) | 82.8% | -35.7% (inactive) | 125% | -0.535 (inactive) | -1.5e-05 (inactive) | 0.00667 (inactive) | 7.95% (inactive) | 15.6% (inactive)
20 | CCCOc1cccc(NC(=O)c2c(-c3ccccc3)noc2C)c1 | 515 | 2% (inactive) | 7.5% (inactive) | 92.7% | -32% (inactive) | 116% | -0.534 (inactive) | 5.8e-06 (inactive) | 0.00598 (inactive) | 12.6% (inactive) | 18% (inactive)
21 | O=C(NCc1cccnc1)c1ccc(Cl)c(Cl)c1 | 751 | -5% (inactive) | 25.4% (inactive) | 102% | 16.9% (inactive) | 102% | -0.639 (inactive) | -5.9e-06 (inactive) | 0.00439 (inactive) | 17% (inactive) | 7.17% (inactive)
22 | COC(=O)C1=CN(C(C)C)C=C(C(=O)OC)C1c1cc2c(cc1Br)OCO2 | 386 | 8.1% (inactive) | 10.8% (inactive) | 104% | -70.4% (inactive) | 78.3% | -0.365 (inactive) | 2e-05 (inactive) | 0.00637 (inactive) | 5.71% (inactive) | 11% (inactive)
23 | CCOc1cc(C2/C(=C(/O)c3ccc(OC(C)C)cc3)C(=O)C(=O)N2CCCOC)ccc1O (stereo not drawn) | 714 | -7.5% (inactive) | -20.2% (inactive) | 111% | -120% (inactive) | 111% | -0.513 (inactive) | 2e-05 (inactive) | 0.00381 (inactive) | 12.7% (inactive) | 14.8% (inactive)
24 | COc1ccc(S(=O)(=O)Cc2ccc(C(=O)N3CCN(c4ccccc4)CC3)o2)cc1 | 524 | -8.3% (inactive) | 5.7% (inactive) | 70.9% | -89.5% (inactive) | 133% | -0.44 (inactive) | -4.3e-05 (inactive) | 0.00594 (inactive) | -7.36% (inactive) | 26.1% (inactive)
25 | O=C1CC(c2ccsc2)c2cc3c(cc2N1)OCCO3 (stereo not drawn) | 623 | 0% (inactive) | -4.2% (inactive) | 87.6% | -78.5% (inactive) | 129% | -0.556 (inactive) | -2.5e-05 (inactive) | 0.0063 (inactive) | 1.12% (inactive) | 21.1% (inactive)
26 | CC(=O)NC1(C(F)(F)F)NC(=O)N(CC(C)C)C1=O (stereo not drawn) | 359 | 4% (inactive) | -8.3% (inactive) | 97.6% | -30.2% (inactive) | 101% | -0.5 (inactive) | 2e-05 (inactive) | 0.00596 (inactive) | -14.7% (inactive) | 14% (inactive)
27 | COc1ccccc1C(=O)Nc1nc2ccc(S(C)(=O)=O)cc2s1 | 417 | -6.5% (inactive) | -0.8% (inactive) | 115% | -32.3% (inactive) | 132% | -0.241 (inactive) | -6.6e-06 (inactive) | 0.00752 (inactive) | -2.51% (inactive) | -33.9% (inactive)
28 | COc1ccccc1-n1c(SCC(=O)Nc2ccc3c(c2)OCO3)nc2c(c1=O)SCC2 | 324 | -4.6% (inactive) | -2.1% (inactive) | 94.7% | -54.1% (inactive) | 137% | -0.545 (inactive) | 4.8e-05 (inactive) | 0.00487 (inactive) | -5.47% (inactive) | 7.78% (inactive)
